Test results taken from PubChem BioAssay AID1159580 (chemical genetic matrix, 2015).
Where “and” joins values, the source holds several entries; their conditions need not be identical. Equal values may be shown once. The whole screen tested about 5,500 compounds, of which about 2,000 (36%) were called active. Roughly 18% stayed inconclusive and do not appear here. Cut-off read from the data, not from the text of the source: active = normalized growth mostly below about 0.91 (no sharp cut-off); inconclusive = no clear call, values can overlap the other calls; inactive = mostly above about 0.92. The list shows a part of the results.

Assay: chemical genetic growth profiling, strain panel (AID 1159580);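 note: tested at 20 µM; growth read once vehicle control cultures reached saturation at 30 °C; 1 = growth at the plate median or of vehicle wells; lower values mean less growth of the strain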
Conditions: S. cerevisiae deletion strains, growth OD

Measured: normalized growth

C=C1CCC2C(CC2(C)C)C(=O)CCC1O (stereo unspecified)
inactive: locus YAL013W, strain DEP1, stronger effect = lower value 0.984 | locus YAL021C, strain ccr4, stronger effect = lower value 0.94 | locus YAL026C, strain drs2, stronger effect = lower value 0.996 | locus YAL030W, strain snc1, stronger effect = lower value 1 | locus YBL061C, strain skt5, stronger effect = lower value 0.999 | locus YBR009C, strain hhf1, stronger effect = lower value 0.987 | locus YBR021W, strain FUR4, stronger effect = lower value 1.02 | locus YBR023C, strain chs3, stronger effect = lower value 0.986 | locus YBR171W, strain sec66, stronger effect = lower value 1 | locus YBR229C, strain ROT2, stronger effect = lower value 1.01 | locus YBR231C, strain swc5, stronger effect = lower value 1.01 | locus YBR279W, strain paf1, stronger effect = lower value 0.995 | locus YCL011C, strain gbp2, stronger effect = lower value 0.984 | locus YCL016C, strain dcc1, stronger effect = lower value 0.983 | locus YCL029C, strain bik1, stronger effect = lower value 1 | locus YCL061C, strain MRC1, stronger effect = lower value 0.993 | locus YCL069W, strain vba3, stronger effect = lower value 0.999 | locus YCR088W, strain abp1, stronger effect = lower value 0.993 | locus YDL005C, strain med2, stronger effect = lower value 0.991 | locus YDL035C, strain GPR1, stronger effect = lower value 1 | locus YDL040C, strain nat1, stronger effect = lower value 1 | locus YDL074C, strain BRE1, stronger effect = lower value 1 | locus YDL101C, strain DUN1, stronger effect = lower value 1.03 | locus YDL134C, strain PPH21, stronger effect = lower value 1.04 | locus YDL185W, strain tfp1, stronger effect = lower value 1.03 | locus YDL192W, strain arf1, stronger effect = lower value 0.992 | locus YDR001C, strain nth1, stronger effect = lower value 0.976 | locus YDR069C, strain doa4, stronger effect = lower value 0.981 | locus YDR101C, strain arx1, stronger effect = lower value 0.995 | locus YDR137W, strain rgp1, stronger effect = lower value 0.985 | locus YDR159W, strain sac3, stronger effect = lower value 1.06 | locus YDR162C, strain NBP2, stronger effect = lower value 1.01 | locus YDR195W, strain ref2 0.968 | locus YDR297W, strain sur2, stronger effect = lower value 1.01 | locus YDR318W, strain mcm21, stronger effect = lower value 1 | locus YDR334W, strain swr1, stronger effect = lower value 0.988 | locus YDR335W, strain msn5, stronger effect = lower value 0.985 | locus YDR388W, stronger effect = lower value 1.02 | locus YDR392W, strain spt3, stronger effect = lower value 0.911 | locus YDR502C, strain sam2, stronger effect = lower value 1.04 | locus YEL003W, strain gim4, stronger effect = lower value 1 | locus YEL037C, strain rad23, stronger effect = lower value 0.993 | locus YEL061C, strain CIN8 (second series), stronger effect = lower value 0.993 | locus YEL061C, strain CIN8, stronger effect = lower value 1.02 | locus YER015W, strain faa2, stronger effect = lower value 0.981 | locus YER016W, strain bim1, stronger effect = lower value 1 | locus YER110C, stronger effect = lower value 1.02 | locus YER111C, strain swi4, stronger effect = lower value 0.997 | locus YER155C, strain BEM2 (second series), stronger effect = lower value 1.03 | locus YER155C, strain BEM2, stronger effect = lower value 1 | locus YER167W, strain BCK2, stronger effect = lower value 1 | locus YFR010W, strain ubp6, stronger effect = lower value 0.996 | locus YGL078C, strain dbp3, stronger effect = lower value 1.04 | locus YGL086W, strain mad1, stronger effect = lower value 1.02 | locus YGL167C, strain pmr1, stronger effect = lower value 0.975 | locus YGL173C, strain kem1, stronger effect = lower value 1 | locus YGL227W, strain vid30, stronger effect = lower value 0.985 | locus YGL240W, strain doc1, stronger effect = lower value 1 | locus YGL248W, strain PDE1, stronger effect = lower value 1.05 | locus YGL253W, strain hxk2, stronger effect = lower value 1.02 | locus YGR078C, strain PAC10, stronger effect = lower value 1.02 | locus YGR135W, strain pre9, stronger effect = lower value 1.08 | locus YGR229C, strain SMI1, stronger effect = lower value 0.945 | locus YGR252W, strain gcn5, stronger effect = lower value 1.08 | locus YHR013C, strain ard1, stronger effect = lower value 0.978 | locus YHR027C, strain rpn1, stronger effect = lower value 1 | locus YHR030C, strain SLT2, stronger effect = lower value 1.02 | locus YHR079C, strain IRE1 (second series), stronger effect = lower value 1.01 | locus YHR079C, strain IRE1, stronger effect = lower value 1.03 | locus YHR094C, strain hxt1, stronger effect = lower value 1.01 | locus YHR129C, strain ARP1, stronger effect = lower value 1.01 | locus YHR142W, strain chs7, stronger effect = lower value 0.979 | locus YHR200W, strain rpn10, stronger effect = lower value 1.03 | locus YIL066C, strain RNR3, stronger effect = lower value 1.02 | locus YIL073C, strain SPO22, stronger effect = lower value 1.09 | locus YIL125W, strain kgd1, stronger effect = lower value 1.01 | locus YIR030C, strain dcg1, stronger effect = lower value 1.01 | locus YJL092W, strain hpr5, stronger effect = lower value 0.988 | locus YJL095W, strain BCK1 (second series), stronger effect = lower value 0.987 | locus YJL095W, strain BCK1, stronger effect = lower value 1.08 and 1.04 | locus YJL115W, strain asf1, stronger effect = lower value 0.961 | locus YJL129C, strain trk1, stronger effect = lower value 0.984 | locus YJL134W, strain LCB3, stronger effect = lower value 1.01 | locus YJL154C, strain vps35, stronger effect = lower value 0.99 | locus YJL164C, strain tpk1, stronger effect = lower value 0.963 | locus YJL166W, strain qcr8, stronger effect = lower value 0.993
